About 8,800 targets were measured; listed, in parts, are those with a hit and a random draw of the rest. About 0.5% of all pairs of compound and target were hits.

Sequence of UniProt Q13409 (Q13409 whole entry, looked up): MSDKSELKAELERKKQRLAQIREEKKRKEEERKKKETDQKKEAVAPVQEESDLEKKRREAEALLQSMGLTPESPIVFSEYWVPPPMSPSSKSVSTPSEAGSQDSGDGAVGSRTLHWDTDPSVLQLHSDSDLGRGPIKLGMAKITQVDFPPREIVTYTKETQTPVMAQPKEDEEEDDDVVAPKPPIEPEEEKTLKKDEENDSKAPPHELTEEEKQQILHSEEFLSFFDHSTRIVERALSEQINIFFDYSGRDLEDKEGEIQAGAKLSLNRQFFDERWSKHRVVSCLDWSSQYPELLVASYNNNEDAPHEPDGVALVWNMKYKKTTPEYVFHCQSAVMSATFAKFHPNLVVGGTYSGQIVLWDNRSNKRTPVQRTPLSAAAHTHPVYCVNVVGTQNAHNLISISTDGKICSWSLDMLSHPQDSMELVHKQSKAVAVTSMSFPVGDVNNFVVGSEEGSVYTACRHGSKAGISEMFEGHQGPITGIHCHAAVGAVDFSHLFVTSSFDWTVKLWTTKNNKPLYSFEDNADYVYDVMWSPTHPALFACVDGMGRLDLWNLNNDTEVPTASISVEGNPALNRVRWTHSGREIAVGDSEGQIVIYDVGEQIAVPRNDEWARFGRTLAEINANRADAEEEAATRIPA
Sequence of UniProt Q06547 (Q06547 whole entry, looked up): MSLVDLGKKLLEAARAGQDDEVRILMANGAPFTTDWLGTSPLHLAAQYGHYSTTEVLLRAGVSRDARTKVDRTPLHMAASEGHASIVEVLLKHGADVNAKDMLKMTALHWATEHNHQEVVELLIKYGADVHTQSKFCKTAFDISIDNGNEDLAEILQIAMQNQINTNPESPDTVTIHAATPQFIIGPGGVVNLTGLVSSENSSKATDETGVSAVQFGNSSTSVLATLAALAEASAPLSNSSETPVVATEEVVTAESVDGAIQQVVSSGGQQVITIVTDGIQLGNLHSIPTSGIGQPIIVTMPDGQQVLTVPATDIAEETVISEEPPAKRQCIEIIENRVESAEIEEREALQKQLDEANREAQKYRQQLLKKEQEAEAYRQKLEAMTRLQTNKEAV
Sequence of UniProt Q9UJY4 (Q9UJY4 whole entry, looked up): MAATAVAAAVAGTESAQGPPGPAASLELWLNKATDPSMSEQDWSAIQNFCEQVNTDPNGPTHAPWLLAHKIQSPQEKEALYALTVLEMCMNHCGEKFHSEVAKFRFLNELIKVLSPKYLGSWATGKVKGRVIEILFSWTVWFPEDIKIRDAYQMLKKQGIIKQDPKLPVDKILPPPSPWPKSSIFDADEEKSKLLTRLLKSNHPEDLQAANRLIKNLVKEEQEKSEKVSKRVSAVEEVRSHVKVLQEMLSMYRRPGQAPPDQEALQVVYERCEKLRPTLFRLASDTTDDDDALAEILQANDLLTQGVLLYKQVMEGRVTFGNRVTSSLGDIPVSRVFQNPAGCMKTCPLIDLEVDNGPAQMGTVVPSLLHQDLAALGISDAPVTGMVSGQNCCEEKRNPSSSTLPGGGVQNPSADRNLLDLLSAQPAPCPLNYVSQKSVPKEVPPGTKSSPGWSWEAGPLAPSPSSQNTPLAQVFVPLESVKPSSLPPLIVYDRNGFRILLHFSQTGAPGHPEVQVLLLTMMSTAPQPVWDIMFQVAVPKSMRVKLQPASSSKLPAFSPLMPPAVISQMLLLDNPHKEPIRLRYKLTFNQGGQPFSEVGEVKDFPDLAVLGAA
Sequence of UniProt Q13347 (Q13347 whole entry, looked up): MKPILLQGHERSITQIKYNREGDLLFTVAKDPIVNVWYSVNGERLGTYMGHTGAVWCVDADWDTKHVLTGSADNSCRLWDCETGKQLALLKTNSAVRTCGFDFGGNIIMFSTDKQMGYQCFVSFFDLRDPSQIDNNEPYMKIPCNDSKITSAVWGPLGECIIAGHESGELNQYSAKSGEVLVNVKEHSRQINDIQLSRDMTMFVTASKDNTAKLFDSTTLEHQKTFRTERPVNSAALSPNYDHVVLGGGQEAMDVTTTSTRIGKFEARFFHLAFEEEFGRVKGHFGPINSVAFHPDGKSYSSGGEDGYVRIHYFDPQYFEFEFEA
Sequence of UniProt Q8TEQ6 (Q8TEQ6 whole entry, looked up): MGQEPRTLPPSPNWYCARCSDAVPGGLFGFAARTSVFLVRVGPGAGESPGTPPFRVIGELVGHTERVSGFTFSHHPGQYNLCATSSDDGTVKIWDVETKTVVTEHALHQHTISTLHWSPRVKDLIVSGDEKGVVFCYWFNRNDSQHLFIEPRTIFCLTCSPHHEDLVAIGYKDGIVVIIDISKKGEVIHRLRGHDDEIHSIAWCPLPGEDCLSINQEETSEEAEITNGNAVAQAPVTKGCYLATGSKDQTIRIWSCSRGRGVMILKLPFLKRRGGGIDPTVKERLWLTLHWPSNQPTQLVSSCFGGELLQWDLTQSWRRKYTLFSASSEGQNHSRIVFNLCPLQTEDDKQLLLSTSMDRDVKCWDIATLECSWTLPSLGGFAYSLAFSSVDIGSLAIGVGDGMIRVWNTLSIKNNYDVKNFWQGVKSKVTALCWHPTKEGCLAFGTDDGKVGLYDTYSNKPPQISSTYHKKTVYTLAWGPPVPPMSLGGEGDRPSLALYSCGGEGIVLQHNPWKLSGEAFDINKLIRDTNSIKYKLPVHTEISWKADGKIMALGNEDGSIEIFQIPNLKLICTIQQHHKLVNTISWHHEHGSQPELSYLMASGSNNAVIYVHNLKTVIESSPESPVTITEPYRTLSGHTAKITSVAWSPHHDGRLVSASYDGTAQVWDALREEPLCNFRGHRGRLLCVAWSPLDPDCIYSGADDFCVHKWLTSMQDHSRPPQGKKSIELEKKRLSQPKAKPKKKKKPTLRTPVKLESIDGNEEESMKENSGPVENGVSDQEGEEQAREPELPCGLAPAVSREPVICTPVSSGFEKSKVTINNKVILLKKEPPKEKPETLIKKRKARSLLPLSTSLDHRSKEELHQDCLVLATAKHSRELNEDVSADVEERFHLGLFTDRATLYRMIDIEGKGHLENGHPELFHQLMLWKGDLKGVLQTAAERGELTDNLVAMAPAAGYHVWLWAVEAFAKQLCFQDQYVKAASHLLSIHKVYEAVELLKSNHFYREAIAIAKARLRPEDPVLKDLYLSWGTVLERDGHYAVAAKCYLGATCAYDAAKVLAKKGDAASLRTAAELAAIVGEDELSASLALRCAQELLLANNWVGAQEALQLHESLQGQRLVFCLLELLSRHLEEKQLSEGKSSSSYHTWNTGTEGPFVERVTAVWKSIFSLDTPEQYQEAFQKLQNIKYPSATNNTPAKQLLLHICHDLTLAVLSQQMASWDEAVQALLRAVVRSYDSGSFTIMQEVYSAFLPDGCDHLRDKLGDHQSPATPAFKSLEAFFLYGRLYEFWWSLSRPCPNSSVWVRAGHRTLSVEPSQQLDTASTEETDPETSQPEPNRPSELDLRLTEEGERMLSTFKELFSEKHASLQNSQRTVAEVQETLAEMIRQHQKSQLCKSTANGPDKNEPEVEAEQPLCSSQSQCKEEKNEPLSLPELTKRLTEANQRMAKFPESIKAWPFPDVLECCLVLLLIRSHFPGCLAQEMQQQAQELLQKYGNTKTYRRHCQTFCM
Sequence of UniProt A6NHQ2 (A6NHQ2 whole entry, looked up): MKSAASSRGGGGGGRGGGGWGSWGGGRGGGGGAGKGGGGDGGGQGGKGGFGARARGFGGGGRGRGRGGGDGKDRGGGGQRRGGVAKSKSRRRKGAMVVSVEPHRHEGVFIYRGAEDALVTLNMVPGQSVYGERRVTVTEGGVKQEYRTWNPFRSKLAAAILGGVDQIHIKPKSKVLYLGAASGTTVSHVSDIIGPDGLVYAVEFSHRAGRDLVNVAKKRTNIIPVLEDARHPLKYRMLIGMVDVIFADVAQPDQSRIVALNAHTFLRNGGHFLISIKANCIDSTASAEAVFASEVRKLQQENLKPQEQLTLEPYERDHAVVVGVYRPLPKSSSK
Sequence of UniProt Q6P4F2 (Q6P4F2 whole entry, looked up): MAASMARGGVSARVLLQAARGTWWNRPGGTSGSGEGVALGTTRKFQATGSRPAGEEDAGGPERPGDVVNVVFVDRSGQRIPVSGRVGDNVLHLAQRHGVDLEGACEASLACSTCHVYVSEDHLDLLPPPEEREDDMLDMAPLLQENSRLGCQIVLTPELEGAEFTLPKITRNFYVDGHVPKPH
Sequence of UniProt Q9NV70 (Q9NV70 whole entry, looked up): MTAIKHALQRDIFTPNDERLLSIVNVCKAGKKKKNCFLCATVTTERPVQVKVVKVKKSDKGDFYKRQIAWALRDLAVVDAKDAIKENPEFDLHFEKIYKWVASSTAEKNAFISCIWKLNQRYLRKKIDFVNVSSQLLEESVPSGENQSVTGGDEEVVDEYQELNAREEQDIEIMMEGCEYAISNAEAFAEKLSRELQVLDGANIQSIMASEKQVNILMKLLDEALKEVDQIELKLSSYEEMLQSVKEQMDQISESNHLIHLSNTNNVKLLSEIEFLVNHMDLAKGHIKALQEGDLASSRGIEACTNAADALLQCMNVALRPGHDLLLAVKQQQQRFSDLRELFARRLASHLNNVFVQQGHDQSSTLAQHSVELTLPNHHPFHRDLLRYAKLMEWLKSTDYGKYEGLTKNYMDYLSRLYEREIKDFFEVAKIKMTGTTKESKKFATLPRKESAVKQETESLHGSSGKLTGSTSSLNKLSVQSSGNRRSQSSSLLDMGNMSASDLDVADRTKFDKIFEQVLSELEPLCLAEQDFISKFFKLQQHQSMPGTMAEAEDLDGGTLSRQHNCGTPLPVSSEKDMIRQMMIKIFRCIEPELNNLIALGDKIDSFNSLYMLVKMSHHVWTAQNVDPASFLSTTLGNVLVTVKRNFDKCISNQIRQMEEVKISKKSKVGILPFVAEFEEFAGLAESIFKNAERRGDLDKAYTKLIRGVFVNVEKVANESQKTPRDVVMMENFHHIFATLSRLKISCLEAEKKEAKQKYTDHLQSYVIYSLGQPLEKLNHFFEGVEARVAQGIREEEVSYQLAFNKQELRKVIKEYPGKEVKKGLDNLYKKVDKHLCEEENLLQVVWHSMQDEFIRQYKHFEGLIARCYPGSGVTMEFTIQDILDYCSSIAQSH
Sequence of UniProt O43768 (O43768 whole entry, looked up): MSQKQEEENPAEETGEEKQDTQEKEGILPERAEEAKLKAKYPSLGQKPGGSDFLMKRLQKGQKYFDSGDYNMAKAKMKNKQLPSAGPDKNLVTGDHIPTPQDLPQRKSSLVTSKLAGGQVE

Compound in the first assay: C1=CC=C(C=C1)C2=NC(=C(N2)C3=CC=NC=C3)C4=CC(=C(C=C4)Cl)O
The assay is described as follows: log2 fold change, soluble protein after heating vs DMSO (PISA); higher = thermal stabilisation; K562 lysate, 10 uM; active = over 0.2 and 3.5 SD of the protein, either way, in both replicates (recomputed). In outline:
(§1)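 K562 pellets were dounce-homogenised in PBS pH 7.4 containing 1 mM MgCl2, and the crude extract, at 1 mg/mL protein, was exposed to 10 μM compound for 30 min. Aliquots were heated for 3 min across 48°C-58°C, pooled, brought to 0.5% NP-40 at 4°C and spun at 21,000xg for 90 min, with the supernatant taken as soluble protein. TMTpro 16plex LC-MS/MS with equalised channel sums quantified that protein. Values are log-two fold changes in thermal stability relative to solvent controls, taken from duplicates.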
On to FAU (UniProt E9PR30), for which the log2 fold change is -0.016 (inactive).

Take FTSJ3 (UniProt Q8IY81): the log2 fold change was 0.025 (inactive).

As to GALK1 isoform 2 (UniProt P51570), the log2 fold change is -0.015 (inactive).

Regarding FHOD1 (UniProt Q9Y613), the log2 fold change is -0.011 (inactive).

Regarding FNTB (UniProt P49356), the log2 fold change is -0.005 (inactive).

As for ETHE1 (UniProt O95571), the log2 fold change is -0.007 (inactive).

Regarding GATAD2A isoform 3 (UniProt Q86YP4), the log2 fold change is -0.002 (inactive).

Take DYNC1I2 isoform 2 (UniProt Q13409): the log2 fold change is -0.002 (inactive).

Turning to EIF3I (UniProt Q13347), the log2 fold change was 0 (inactive).

ENSA isoform 3 (UniProt O43768): the log2 fold change was -0.459 (active).

Take GDPD1 (UniProt Q8N9F7): the log2 fold change was 0.011 (inactive).

On to EEF1A1, A0A087WVQ9, for which the log2 fold change was -0.035 (inactive).

Regarding FAM98A (UniProt Q8NCA5), the log2 fold change is 0.01 (inactive).

Regarding GEMIN5 (UniProt Q8TEQ6), the log2 fold change was -0.006 (inactive).

As for FXR2 (UniProt P51116), the log2 fold change was -0.029 (inactive).

Consider ENO1 isoform 2 (UniProt P06733), for which the log2 fold change is -0.003 (inactive).

Take GABPB1 (UniProt Q06547): the log2 fold change was 0.016 (inactive).

In the case of GABPB1 isoform 3 (UniProt Q06547), the log2 fold change is -0.048 (inactive).

EIF2B4 (UniProt Q9UI10): the log2 fold change is -0.121 (inactive).

FYN (UniProt P06241): the log2 fold change was 0.058 (inactive).

As to DUS2 (UniProt Q9NX74), the log2 fold change was 0.021 (inactive).

As for FBXO45 (UniProt P0C2W1), the log2 fold change is -0.126 (inactive).

On to EP400 isoform 5 (UniProt Q96L91), for which the log2 fold change was -0.003 (inactive).

Turning to ECI2 (UniProt O75521), the log2 fold change is -0.019 (inactive).

As for FBLL1 (UniProt A6NHQ2), the log2 fold change was -0.031 (inactive).

For the target FADS3 (UniProt Q9Y5Q0), the log2 fold change is -0.072 (inactive).

Take FANCD2 isoform 1 (UniProt Q9BXW9): the log2 fold change is 0.006 (inactive).

As for DYRK1A (UniProt Q13627), the log2 fold change was 0.016 (inactive).

Consider GGA2 (UniProt Q9UJY4), for which the log2 fold change is 0.014 (inactive).

Regarding DYNC1I2 isoform 5 (UniProt Q13409), the log2 fold change is 0.009 (inactive).

Regarding EXOC1 (UniProt Q9NV70), the log2 fold change is -0.035 (inactive).

For FAM83A (UniProt Q86UY5), the log2 fold change was -0.107 (inactive).

In the case of DST (UniProt Q03001), the log2 fold change was 0 (inactive).

With GCN1 (UniProt Q92616), the log2 fold change was 0.026 (inactive).

For FDX2 (UniProt Q6P4F2), the log2 fold change is -0.041 (inactive).

Turning to ENO1, A0A2R8YEM5, the log2 fold change is 0.016 (inactive).

Compound in the next assay: C1=CC=C2C(=C1)C3=NNC4=CC=CC(=C43)C2=O
The assay is described as above. The essentials: as §1
For FAU (UniProt E9PR30), the log2 fold change was 0 (inactive).

With FTSJ3 (UniProt Q8IY81), the log2 fold change is 0.065 (inactive).

Take GALK1 isoform 2 (UniProt P51570): the log2 fold change was -0.031 (inactive).

For FHOD1 (UniProt Q9Y613), the log2 fold change is -0.016 (inactive).

As for FNTB (UniProt P49356), the log2 fold change is -0.02 (inactive).

As for ETHE1 (UniProt O95571), the log2 fold change was 0.012 (inactive).

As to GATAD2A isoform 3 (UniProt Q86YP4), the log2 fold change is -0.035 (inactive).

For the target DYNC1I2 isoform 2 (UniProt Q13409), the log2 fold change is 0.055 (inactive).

As to EIF3I (UniProt Q13347), the log2 fold change is -0.026 (inactive).

With ENSA isoform 3 (UniProt O43768), the log2 fold change is 0.013 (inactive).

In the case of GDPD1 (UniProt Q8N9F7), the log2 fold change is -0.024 (inactive).

On to EEF1A1, A0A087WVQ9, for which the log2 fold change was -0.072 (inactive).

Take FAM98A (UniProt Q8NCA5): the log2 fold change was 0.014 (inactive).

Take GEMIN5 (UniProt Q8TEQ6): the log2 fold change is -0.034 (inactive).

Consider FXR2 (UniProt P51116), for which the log2 fold change was -0.092 (inactive).

For the target ENO1 isoform 2 (UniProt P06733), the log2 fold change is -0.066 (inactive).

On to GABPB1 (UniProt Q06547), for which the log2 fold change is -0.009 (inactive).

For the target GABPB1 isoform 3 (UniProt Q06547), the log2 fold change is -0.035 (inactive).

For EIF2B4 (UniProt Q9UI10), the log2 fold change is 0.105 (inactive).

For the target FYN (UniProt P06241), the log2 fold change is 0.092 (inactive).

As to DUS2 (UniProt Q9NX74), the log2 fold change is 0.033 (inactive).

Turning to FBXO45 (UniProt P0C2W1), the log2 fold change was -0.069 (inactive).

As to EP400 isoform 5 (UniProt Q96L91), the log2 fold change was -0.074 (inactive).

Turning to ECI2 (UniProt O75521), the log2 fold change was -0.111 (inactive).

Take FBLL1 (UniProt A6NHQ2): the log2 fold change was -0.031 (inactive).

Take FADS3 (UniProt Q9Y5Q0): the log2 fold change was -0.124 (inactive).

FANCD2 isoform 1 (UniProt Q9BXW9): the log2 fold change was -0.092 (inactive).

Regarding DYRK1A (UniProt Q13627), the log2 fold change was 0.084 (inactive).

In the case of GGA2 (UniProt Q9UJY4), the log2 fold change is -0.054 (inactive).

On to DYNC1I2 isoform 5 (UniProt Q13409), for which the log2 fold change was 0.019 (inactive).

As for EXOC1 (UniProt Q9NV70), the log2 fold change was -0.043 (inactive).

As for FAM83A (UniProt Q86UY5), the log2 fold change is -0.031 (inactive).

For DST (UniProt Q03001), the log2 fold change is -0.16 (inactive).

For GCN1 (UniProt Q92616), the log2 fold change is -0.016 (inactive).

On to FDX2 (UniProt Q6P4F2), for which the log2 fold change is -0.054 (inactive).

ENO1, A0A2R8YEM5: the log2 fold change was 0.009 (inactive).

The values are drawn from the supplement of paper PMC10849652.
